High-throughput results (PubChem)
Sampled rows, rich in hits. Any-hit rate of the full collection: about 4.1%.
ssDAF12 agonist = activates DAF-12 receptor from parasite S. stercoralis | AID 652126 | 370,000 compounds, 1% hits | HEK293 ssDAF-12/GRIP1 lit1-tk-luc reporter, luminescence; % of 3 µM dafachronic acid response | activation, % at 6.8 µM;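 active = activation above the mean over all tested compounds plus 3 SD, cut at about 0.9% in these data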;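 note: 0% = DMSO-only wells and 100% = 3 µM delta7-dafachronic acid wells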
hgDAF-12 ag = agonists of H. glycines DAF-12 nuclear receptor; HEK293 GAL4-hgDAF12 UAS-luciferase reporter, agonist luminescence; normalized to butyrate control; activation, % at 6.8 µM; 370,000 compounds, 1.8% hits; AID 687014;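 active = activation above a cutoff set at the mean of all screened compounds plus 3 SD, cut at about 10% in these data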;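 note: 0% = DMSO wells and 100% = sodium butyrate wells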
DAX1 inh-1 = inhibits human nuclear receptor DAX1; P51843; HEK293 Gal4-DAX1 luciferase reporter, luminescence; inhibition, % at 6.75 µM; 340,000 compounds, 0.99% hits; AID 504766;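 active = inhibition above the mean over all tested compounds plus 3 SD, cut at about 4.2% in these data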;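 note: 0% = DAX1-transfected cells with DMSO and 100% = empty-vector control cells with DMSO; inhibition shows as a rise in luminescence from relieved DAX1 repression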
Target sequence (P51843 207-470 limits assumed): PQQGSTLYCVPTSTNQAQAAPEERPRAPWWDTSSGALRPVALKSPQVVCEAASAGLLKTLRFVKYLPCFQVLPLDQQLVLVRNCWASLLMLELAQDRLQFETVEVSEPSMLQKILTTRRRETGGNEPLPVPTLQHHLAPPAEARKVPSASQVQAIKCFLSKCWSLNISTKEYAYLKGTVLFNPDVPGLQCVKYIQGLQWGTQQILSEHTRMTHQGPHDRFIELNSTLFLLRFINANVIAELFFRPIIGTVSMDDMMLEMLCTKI
DAX1 inh-2 = blocks DAX1 repression of SF-1 activated StAR promoter | HEK293T StAR-luciferase reporter, SF-1/DAX-1 repression relief | inhibition, % at 6.8 µM | 370,000 compounds, 1.1% hits;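 active = inhibition above the mean over all tested compounds plus 3 SD, cut at about 3.6% in these data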;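 note: 0% = DAX-1 cells with DMSO and 100% = cells lacking DAX-1 with DMSO; higher inhibition means more luminescence from relief of DAX-1 repression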
hcDAF12 agonist = activators of H. contortus DAF-12 nuclear receptor | 370,000 compounds, 1.4% hits | HEK293 hcDAF-12 lit1-tk-luc reporter, luminescence; 0% DMSO, 100% Δ7-dafachronic acid | activation, % at 6.8 µM;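 active = activation above the mean of all tested compounds plus 3 SD, cut at about 5.5% in these data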;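 note: 100% = response to 3 µM Δ7-dafachronic acid high control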
hgDAF12 ag = confirmation of H. glycines DAF-12 agonists. shares compounds with hgDAF-12 ag. HEK293 GAL4-hgDAF12 luciferase reporter, agonist mode; percent of butyrate response. activation, % at 6.8 µM. 3,300 compounds, 80% hits. AID 743050;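 active = mean activation over triplicate wells above the hit cutoff derived from the earlier primary screen, cut at about 11% in these data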;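 note: 0% = DMSO low control and 100% = 2 mM sodium butyrate high control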
LXRb DAF12 ctr = activates human LXR-beta, counter-screen for DAF-12 agonists; HEK293 Gal4-LXR luciferase reporter, 24 h; AID 743051; activation, % at 6.8 µM; 3,300 tested, under 10 active; shares compounds with hgDAF-12 ag;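 active = mean activation of the triplicate above a set limit carried over from the primary screen, none filed active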
* hit, by the source's call.

What do the screens show for `O=c1[nH]c(=O)n(-c2cccc(F)c2)c(O)c1/C=C1\C=Nc2ccccc21`?
ssDAF12 agonist: 0; hgDAF-12 ag: 1; DAX1 inh-1: 1; DAX1 inh-2: 0; hcDAF12 agonist: 5.7*

How did CN1CCCN(C(=O)COc2ccc(Br)cc2)CC1 do in these assays?
ssDAF12 agonist: 0; hgDAF-12 ag: 2; DAX1 inh-1: 2; DAX1 inh-2: 0; hcDAF12 agonist: 1

How did Cc1cc(N=Nc2ccccc2C)ccc1N do in these assays?
ssDAF12 agonist: 0; hgDAF-12 ag: 15*; DAX1 inh-1: 6.0*; DAX1 inh-2: 2; hcDAF12 agonist: 4; hgDAF12 ag: 13*; LXRb DAF12 ctr: 1

What do the screens show for `COCCN1C(=O)NC(=O)/C(=C\c2ccc(F)cc2)C1=O`?
ssDAF12 agonist: -2; hgDAF-12 ag: 5; DAX1 inh-1: 0; DAX1 inh-2: 0; hcDAF12 agonist: -1

How did c1cncc(-c2ccc3n2Cc2cnnn2-c2ccccc2-3)c1 do in these assays?
ssDAF12 agonist: -2; hgDAF-12 ag: 2; DAX1 inh-2: -1; hcDAF12 agonist: -3

Results for O=C(c1ccc(N2CCCCC2)c([N+](=O)[O-])c1)N1CCC2(CC1)OCCO2 ?
ssDAF12 agonist: -2; hgDAF-12 ag: -1; DAX1 inh-1: 5.1*; DAX1 inh-2: -1; hcDAF12 agonist: -1

What do the screens show for `Cc1ccccc1NC(=S)NC(NC(=O)CF)C(Cl)(Cl)Cl` (configuration not stated)?
ssDAF12 agonist: -1; hgDAF-12 ag: -5; DAX1 inh-1: 5.6*; DAX1 inh-2: 0; hcDAF12 agonist: 1

How did N=c1c2c(-c3ccccc3)c(-c3ccccc3)n(Cc3ccccc3)c2ncn1C1CCC(O)CC1 (configuration not stated) do in these assays?
ssDAF12 agonist: -1; hgDAF-12 ag: 1; DAX1 inh-2: -2; hcDAF12 agonist: -1

How did CN1CC[C@@H]2CN[C@H](c3ccccc3Br)C[C@@H]21 do in these assays?
ssDAF12 agonist: -1; hgDAF-12 ag: 6; DAX1 inh-2: 2; hcDAF12 agonist: 0

How did O=C(NC1CCCCC1)N1Cc2ccc(Br)cc2-n2nncc2C1 do in these assays?
ssDAF12 agonist: -1; hgDAF-12 ag: 5; DAX1 inh-2: 0; hcDAF12 agonist: -3

How did Cc1cccc(-n2c(O)c(C=NCCN3CCCCC3)c(=O)[nH]c2=O)c1 do in these assays?
ssDAF12 agonist: -1; hgDAF-12 ag: -1; DAX1 inh-1: 0; DAX1 inh-2: -1; hcDAF12 agonist: -2

How did Clc1ccc2sc(C3CCNCC3)nc2c1 do in these assays?
ssDAF12 agonist: 0; hgDAF-12 ag: 16*; DAX1 inh-1: 2; DAX1 inh-2: 1; hcDAF12 agonist: 2; hgDAF12 ag: 8; LXRb DAF12 ctr: 0

How did COc1ccc(CN2Cc3cc(-c4ccc(OC)cc4)ccc3-n3nncc3C2)cc1 do in these assays?
ssDAF12 agonist: -1; hgDAF-12 ag: 14*; DAX1 inh-2: -2; hcDAF12 agonist: 2; hgDAF12 ag: 3; LXRb DAF12 ctr: 0
